ELG1 genotox: inducers of genotoxicity in HEK293T ELG1-luciferase cells; actives 1.3% (n = 330,000); Potency, µM (highest dose often 46 µM), actives largely listed as activators; AID 504466; HEK293T ELG1-luciferase reporter, luminescence, 16 h; further: nearly all actives have a fitted effect of over 60% in size
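HEK293T cells expressing luciferase-tagged ELG1 were treated with compound or DMSO for 16 hr at 37°C. Luciferase activity was then read after 30 min with ONE-Glo at room temperature; rising signal flags genetic stress.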
AT treatment: candidate therapy for ataxia-telangiectasia; Potency, µM (doses to about 57.5 µM), most hits filed as activators; actives 0.19% (n = 320,000); F2112 A-T fibroblasts, KAP-1 phosphorylation AlphaLISA; neocarzinostatin DNA damage 30 min before lysis; further: nearly all actives have a fitted effect of over 45% in size
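ATM-like activity read as KAP-1 phosphorylation via AlphaLISA donor/acceptor antibody pairs after lysis and 6 hr at 25C. Cells were ATM-null patient fibroblasts (F2112, hTERT), dosed 60 min, then exposed to the DSB inducer NCS for 30 min.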
SW480 rerep: inducers of DNA re-replication in SW480 colon cancer cells; SW480 DNA re-replication, Hoechst DNA content imaging, 48 h; Potency, µM (titrated, usually from 46.1 µM), hits mostly activators; actives 1.8% (n = 340,000); further: nearly all actives have a fitted effect of over 55% in size
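Treated cells incubate 48 hr (37 C, 5% CO2), are stained 40 min with Hoechst, and nuclear fluorescence is enumerated; a rise in nuclei with high DNA signal marks re-replication.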
p53 reactivator: restores transcriptional activity of mutant p53; actives 0.063% (n = 320,000); H1299 p53-A138V BP100-luciferase reporter, luminescence, 24 h; Potency, µM (highest dose often 92.2 µM), hits mostly activators; further: nearly all actives have a fitted effect of over 45% in size
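H1299 (p53-null), stable ts p53-A138V + BP100-Luc; 1000 cells/well, Opti-MEM/10% FBS; cpd 4 pt, 1:5; 24 h, 37 deg C, 5% CO2; detection reagent 10 min RT; luminescence.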
MCF10A rereplic: induces DNA re-replication in MCF 10a normal breast cells; MCF 10A DNA re-replication, Hoechst nuclear intensity, 48 h; Potency, µM (series often up to 46.1 µM), hits mostly activators; actives 2.9% (n = 350,000); AID 624296; further: nearly all actives have a fitted effect of over 50% in size
ELG1 DNA repair: ELG1-dependent DNA repair inhibition; AID 504467; Potency, µM (top dose mostly 46.1 µM), actives largely listed as inhibitors; actives 2.3% (n = 330,000); HEK293T ELG1-luciferase reporter, luminescence, 16 h; DNA damage induced by 5-fluorouridine; further: nearly all actives have a fitted effect of over 55% in size
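HEK293T cells expressing luciferase-tagged ELG1 (2,000/well) received 5-Fluorouridine plus compound or DMSO for 16 hr at 37 °C. Luciferase was read by ONE-Glo luminescence after 30 min at room temperature.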
Numbers stand for hits; i = inactive; ? = inconclusive; nt = no result given. Hits are enriched below; roughly 7.1% of the tested compounds scored in any of these assays. The call rests on the fitted dose curve; in most records, active means well fitted curve in the direction sought with a large enough effect; inconclusive means small, poorly fitted or top-dose-only effect, or another doubt; inactive means no such curve, though single readings can be large; an effect the other way counts as inactive or inconclusive.

SMILES | ELG1 genotox | AT treatment | SW480 rerep | p53 reactivator | MCF10A rereplic | ELG1 DNA repair
CS(=O)(=O)Nc1cccc(C2=NN(C(=O)c3cccc([N+](=O)[O-])c3)C(c3cccs3)C2)c1 (stereo unspecified) | i | i | i | i | i | 13µM
Cc1c(C(=O)Nc2ccccc2F)cnn1-c1ccccc1 | 8.2µM | i | i | i | i | ?
COc1cc(C(=O)NNC(=O)COc2cccc(F)c2)ccc1OCC(=O)N1CCOCC1 | i | i | ? | i | i | i
CCOc1ccc(C(=O)COC(=O)c2cc([N+](=O)[O-])ccc2N2CCOCC2)cc1 | i | i | 4.1µM | i | ? | i
Cc1cc(NC(=O)CCNS(=O)(=O)c2cc(Br)cnc2N)ccc1Br | i | i | i | i | i | ?
C[C@]1(c2ccccc2)OC(C(=O)O)=CC1=O | nt | nt | i | nt | i | nt
Cc1ccc(-c2noc(CN3CCC(C(N)=O)CC3)n2)cc1 | i | i | i | ? | i | ?
O=C(Nc1cc(S(=O)(=O)N2CCOCC2)ccc1Cl)c1cc([N+](=O)[O-])ccc1Cl | i | i | 12µM | i | i | ?
Cc1occc1-c1nnc(SCC(=O)N2CCCCC2C)o1 (stereo unspecified) | i | i | i | i | i | ?
Cc1csc(NC(=O)c2cc(C)on2)n1 | ? | i | i | ? | i | ?
CCOC(=O)c1c(C)oc2ccc(OCc3cc(C(=O)OC)oc3C)cc12 | i | i | i | i | 6.5µM | i
CSc1nsc(/C=C/Nc2cccc(Cl)c2)c1C#N | i | nt | i | nt | 9.2µM | nt
Cc1ccc(S(=O)(=O)N2CCCCC2)cc1NC(=O)C1CC(=O)N(c2ccc3c(c2)OCCO3)C1 (stereo unspecified) | i | i | ? | i | i | i
COC(=O)c1cccc(NC(=O)c2onc3c2CCCC3)c1 | 0.82µM | i | i | ? | i | ?
COc1cc(/C=N/NC(=O)c2ccncc2)ccc1OC(=O)c1cccc(F)c1 | i | i | i | i | i | i
CCC(c1nnnn1CS(=O)(=O)c1ccc(C)cc1)N1CCN(c2nc3ccccc3s2)CC1 (stereo unspecified) | i | i | ? | i | ? | 8.2µM
COc1ccc(N2CCN(Cc3nc4scc(-c5cccs5)c4c(=O)[nH]3)CC2)cc1 | i | i | i | i | i | ?
CN(CC(=O)Nc1ccccc1Cl)C(=O)COC(=O)/C=C/c1cccc(C(F)(F)F)c1 | i | i | i | i | i | i
COc1cc(C2C(C#N)=C(N)N(Nc3ccccc3)C3=C2C(=O)CC(C)(C)C3)ccc1OCc1ccccc1 (stereo unspecified) | i | i | 25.9µM | ? | ? | ?
COc1cc(C(=O)N/N=C(\C)c2ccccn2)cc(OC)c1OC | i | i | 3.7µM | i | ? | i
O=[N+]([O-])c1cccc(C=NNC(=S)NC23CC4CC(CC(C4)C2)C3)c1 | nt | nt | i | nt | i | nt
Cc1ccc(N2CCC(N3CCN(C)C(CCO)C3)CC2)cc1 (stereo unspecified) | i | i | i | nt | ? | i
CC(=O)N1c2ccc(F)c(F)c2C[C@H]1C | i | i | i | i | i | ?
S=C(NC1CCCCC1)N(CCc1nc2ccccc2[nH]1)C1CCCC1 | i | i | i | i | i | 23µM
CCNc1oc(/C=C/c2ccc(OCC)cc2)nc1C#N | i | i | 3.3µM | i | 2.6µM | ?
SMILES | ELG1 genotox | AT treatment | SW480 rerep | p53 reactivator | MCF10A rereplic | ELG1 DNA repair
O=C(NCC1CCCO1)c1cc2c([nH]c3ccccc32)c(-c2cccc(Cl)c2)n1 (stereo unspecified) | i | i | 21µM | nt | ? | ?
CCN1CCCC1CN(Cc1cc2ccc(C)cc2[nH]c1=O)C(=S)Nc1ccc(OC)cc1 (stereo unspecified) | i | i | ? | i | ? | ?
C#CCNC(=O)C1=C[C@H](C(C)(C)C)C[C@H](OCc2ccc(CO)cc2)O1 | i | i | i | i | 18µM | i
COc1cc(CNc2ccc(O)cc2)cc(Br)c1OCc1ccccc1 | i | i | ? | i | 23µM | ?
CC(C)c1ccc(NC(=O)COC(=O)CC2CCCC2)cc1 | i | i | i | i | i | i
COc1ccc(Nc2nc(N3CCCC3)nc(N3CCOCC3)n2)cc1 | nt | nt | i | nt | i | nt
O=C(NCCc1cn2ccsc2n1)C1CCCCC1 | i | i | i | i | i | ?
Cc1cnc(C(=O)N2CCc3c([nH]c4ccccc34)C2c2ccc(F)cc2)cn1 (stereo unspecified) | i | i | i | i | i | ?
O=C1N=C(N2CCOCC2)S/C1=C\c1ccc(-c2ccccc2Cl)o1 | i | i | 13µM | i | 2.91µM | ?
O=C(c1cc(=O)[nH]c2ccccc12)N1CCN(S(=O)(=O)c2ccc(Cl)cc2)CC1 | i | i | i | i | i | 23µM
Cc1ccc(Cn2cccc2/C=C2/C(=N)N3C=CSC3=NC2=O)cc1 | i | i | i | i | i | i
CC(=O)c1nc2ccccc2n1CCc1ccccc1 | i | i | i | i | 1.84µM | i
O=C(C1CCC1)N1CCc2cc(S(=O)(=O)N3CCCCC3)ccc21 | ? | i | i | i | i | ?
O=C(O)c1nn(CC(=O)N2CCN(c3ncc(C(F)(F)F)cc3Cl)CC2)c(=O)c2ccccc12 | i | i | i | i | i | i
CCOc1ccc(NC(=O)C2CCCN(S(=O)(=O)c3cccc4nsnc34)C2)cc1 (stereo unspecified) | i | i | i | i | ? | 23µM
O=C(CSCc1ccccc1Cl)N1CCN(c2ccccn2)CC1 | ? | i | i | i | i | ?
O=C1N[C@H](Cc2ccccc2)COC(=O)[C@@H](Cc2ccc(F)cc2)C/C=C\C[C@H]1CC(=O)N(CCO)Cc1ccccc1 | i | i | i | i | i | ?
Brc1ccc(-c2cn3ccccc3n2)s1 | 0.651µM | i | i | ? | i | ?
O=[N+]([O-])c1ccccc1C=NNc1ccccc1 | nt | nt | i | nt | i | nt
COc1ccc(-n2c(=O)[nH]c3cc(C(=O)NCCc4ccc(Cl)cc4)ccc3c2=O)cc1OC | i | i | ? | i | 14.6µM | ?
CCCN(CC1CCCO1)C(=O)CCc1nnc(CCc2ccc(OC)cc2)o1 (stereo unspecified) | i | i | i | i | i | ?
O=C(N/N=C/c1nn(-c2ccccc2)cc1-c1ccc(Cl)cc1)c1ccncc1 | i | i | nt | i | nt | i

Bioassay records from PubChem.
